# Data as given in PubChem BioAssay (Tox21).
# Records with an inconclusive call do not appear. Where a call stands in place of a potency, no number is given. Active and inactive are the calls of the source. The call rests on the fitted dose curve; in most records, active means well fitted cell-killing curve with a large enough effect in the repeat runs; inconclusive means weak or mixed curves, or effect the other way; inactive means flat fitted curve, though single readings scatter.
# Assay: cAMP Responsive Elements (CRE) small molecule antagonists, cell-based qHTS assay: qHTS cell viability counter screen (AID 2060913); further: nearly all actives have a fitted effect of over 40% in size
# Settings: CRE-bla HEK293T viability, CellTiter-Glo luminescence, 5 h; series mostly up to 92.4 µM
# In short: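 Cytotoxicity counter screen multiplexed with the CRE-bla antagonist read: HEK293T cells in DMEM with dialyzed FBS and 25 mM HEPES were treated 3 hrs under 0.25 uM final NKH477, then viability measured by CellTiter-Glo luminescence.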
row,Compound,Potency
1,C#C[C@]1(O)CC[C@H]2[C@@H]3CCC4=CC(=O)CC[C@@H]4[C@H]3CC[C@@]21C,inactive
2,CCC(CO)(CO)CO,inactive
3,CCN(CC)CCNC(=O)COc1ccc(OC)cc1,inactive
4,c1cc(OCC2CO2)cc(OCC2CO2)c1 (centres undefined),inactive
5,OC(Cn1cncn1)(Cn1cncn1)c1ccc(F)cc1F,inactive
6,CCc1ccc(C(=O)C(C)CN2CCCCC2)cc1 (centres undefined),inactive
7,COc1cc(C(=O)NCc2ccc(OCCN(C)C)cc2)cc(OC)c1OC,inactive
8,NC(=O)N1c2ccccc2C=Cc2ccccc21,inactive
9,Cc1cccc(N(C)C)c1,inactive
10,C/C(=C\C(C)CC(C)CC(C)C)C1CC(=O)OC1=O (centres undefined),inactive
11,N/C(=N\N=C\c1ccc(Cl)cc1)N/N=C/c1ccc(Cl)cc1,inactive
12,CC(C)C[C@H](NC(=O)[C@H](Cc1ccccc1)NC(=O)c1cnccn1)B(O)O,inactive
13,C=CC(=O)NC(C)C,inactive
14,O=c1[nH]c(=O)n([C@H]2C[C@H](O)[C@@H](CO)O2)cc1F,inactive
15,NCC(=O)CCC(=O)O,inactive
16,O=C(O)c1ccncc1,inactive
17,CN1CC(=O)N/C1=N/C(=O)Nc1cccc(Cl)c1,inactive
18,CCCCCCCCC(=O)O,inactive
19,C=CC(=C)CCC=C(C)C,inactive
20,Oc1ccc(C(c2ccc(O)cc2)C(Cl)(Cl)Cl)cc1,inactive
21,CCNS(=O)(=O)c1ccc(C)cc1,inactive
22,O=c1[nH]c(=O)n([C@H]2CCCO2)cc1F,inactive
23,O=Cc1ccccc1[N+](=O)[O-],inactive
24,CO[Si](CCCNCCC[Si](OC)(OC)OC)(OC)OC,inactive
